From PubChem BioAssay
The list is not random: actives were taken first. Their share in the collection is about 1.6%.
KCNQ2 pot = potentiators of rat KCNQ2 potassium channel; Potassium voltage-gated channel subfamily KQT member 2 (Rattus norvegicus), O88943; CHO-K1 KCNQ2, FluxOR thallium flux fluorescence; stronger effect = higher value; B-score at 10 µM; 0.54% of 310,000 active; AID 2239, 2010;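 active = fluorescence ratio B-score at least 3 SD of library B-scores, with initial fluorescence B-score within 3 of them, cut at about 5.3 in these data; same plate scores as AID 2156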;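 note: B-score of peak minus minimum over baseline fluorescence ratio after K+ and Tl+ stimulus; positive B-score means potentiation of KCNQ2 with more thallium influx and brighter signal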
Target sequence (O88943 whole entry, looked up): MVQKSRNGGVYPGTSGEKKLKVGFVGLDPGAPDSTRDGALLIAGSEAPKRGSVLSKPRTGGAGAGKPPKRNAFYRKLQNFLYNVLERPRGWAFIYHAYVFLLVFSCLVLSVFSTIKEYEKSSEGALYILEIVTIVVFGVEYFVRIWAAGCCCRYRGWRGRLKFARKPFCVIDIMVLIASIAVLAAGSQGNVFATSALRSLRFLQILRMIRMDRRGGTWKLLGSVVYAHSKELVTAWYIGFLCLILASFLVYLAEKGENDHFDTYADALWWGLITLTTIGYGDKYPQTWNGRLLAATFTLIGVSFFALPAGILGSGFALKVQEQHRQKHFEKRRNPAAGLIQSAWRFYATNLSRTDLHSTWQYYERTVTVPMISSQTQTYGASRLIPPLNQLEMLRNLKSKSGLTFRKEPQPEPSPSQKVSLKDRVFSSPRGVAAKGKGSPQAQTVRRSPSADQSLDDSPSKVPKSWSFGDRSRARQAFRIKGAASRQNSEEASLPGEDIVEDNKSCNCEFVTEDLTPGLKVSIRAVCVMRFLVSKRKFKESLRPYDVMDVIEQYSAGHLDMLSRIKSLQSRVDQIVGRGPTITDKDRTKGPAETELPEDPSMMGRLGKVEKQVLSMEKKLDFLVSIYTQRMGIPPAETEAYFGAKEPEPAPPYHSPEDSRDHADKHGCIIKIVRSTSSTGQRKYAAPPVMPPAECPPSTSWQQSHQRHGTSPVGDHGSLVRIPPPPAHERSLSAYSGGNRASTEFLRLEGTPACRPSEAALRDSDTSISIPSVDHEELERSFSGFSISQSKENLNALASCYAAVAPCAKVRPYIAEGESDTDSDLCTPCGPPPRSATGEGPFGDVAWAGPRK
KCNQ2 inh = rat KCNQ2 potassium channel inhibitors, primary screen, cell-based, CHO-K1, FluxOR thallium flux, B-score; B-score at 10 µM; 1.1% of 310,000 active; Potassium voltage-gated channel subfamily KQT member 2 (Rattus norvegicus), O88943; 20 min; stronger effect = lower value;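 active = fluorescence ratio B-score at most minus 3 library SDs, with starting brightness B-score within 2 library SDs, cut at about -5.5 in these data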
Active calls of the source: *; i = inactive; . = no result given.

SMILES	KCNQ2 pot	KCNQ2 inh
CCOC(=O)c1c(-c2ccc(C)cc2)csc1NC(=O)C1CCCO1 (stereo not drawn)	0.38	i
COc1ccc(-n2nc(C(=O)NCC(=O)Nc3cccc(Cl)c3)c3ccccc3c2=O)cc1	.	i
Cc1c(C(=O)N(C)C2CCCCC2)sc2ncnc(N3CCN(c4ccccc4)CC3)c12	.	i
COCCCN(C(=O)c1ccccc1)c1nc(-c2ccc(OC)cc2)cs1	-5.9	-5.9*
CC(=O)c1cccc(NC(=O)C(OC(=O)c2cccc(S(=O)(=O)N(C)c3ccccc3)c2)c2ccccc2)c1 (stereo not drawn)	-5.5	-5.5*
CC(C)N1CCc2c(sc(NC(=O)c3cc(-c4cccs4)nc4ccccc34)c2C(N)=O)C1	-6.4	-6.4*
Cc1cc(Cl)ccc1OCC(=O)NCCC(=O)O	1	i
O=C(NCCCN1CCOCC1)c1ccccc1N1C(=O)[C@@H]2Cc3c([nH]c4ccccc34)C(c3ccc(F)cc3)N2C1=O (stereo partly drawn)	-7.1	-7.1*
Cc1ccc(CSCCNC(=O)CSCc2ccc([N+](=O)[O-])cc2)cc1	.	i
CN=C1S/C(=C\c2cccc(Cl)c2Cl)C(=O)N1C	.	i
CCOC(=O)N1CCN(C(=S)Nc2ccc(C)cc2)CC1	0.66	i
Cc1cc(C)n2nc(SCC(=O)Nc3ccccc3C)nc2n1	0.04	i
CN(C)/C=C(\C#N)C(=O)N/N=C/c1ccccc1	0.27	i
O=C(NC(=S)NCCO)c1sc2ccccc2c1Cl	.	i
Cc1ccc(S(=O)(=O)N(c2nc(NC(C)C)nc(NC(C)C)n2)n2cnnc2)cc1	.	i
CCOC(=O)c1ccc(N2C(=O)CC(NC3CCN(C(=O)c4ccc(F)cc4)CC3)C2=O)cc1 (stereo not drawn)	-9.5	-9.5*
Cc1cc(SCC(=O)OCC(=O)N(CCC#N)c2ccccc2)nc2ccccc12	0.04	i
N#C/C(=C\c1cccnc1)C(=O)Nc1ccc(Cl)cc1	.	i
Cc1cccc(NC(=O)/C(C#N)=C\c2cccnc2)c1	-6.5	-6.5*
O=C(CCCc1c[nH]c2ccccc12)NCc1ccccc1C(F)(F)F	.	i
CCc1ccc(Nc2n[n+](-c3ccccc3)c(-c3c(Cl)cccc3Cl)s2)cc1	.	i
Cc1nn(C)c(C)c1NC(=O)CC12CC3CC(CC(C3)C1)C2	4.9	i
Cc1ccc(-n2c(SCC(N)=O)nc3c(c2=O)C2(CCCC2)Cc2ccccc2-3)cc1	-5.6	-5.6*
O=C1NC(=Nc2cccc(Cl)c2)SC1Cc1cccc(Cl)c1Cl (stereo not drawn)	.	i
COc1cc(C(=O)Nc2nc(OC)c(-c3ccccc3)c(OC)n2)cc(OC)c1OC	0.82	i
SMILES	KCNQ2 pot	KCNQ2 inh
CCC(=O)N(Cc1cc2ccccc2[nH]c1=O)c1ccccc1OC	.	i
CCCCn1c(=N)n(CC(O)COc2ccc(C)cc2)c2ccccc21 (stereo not drawn)	.	i
O=[N+]([O-])c1ccc(O)c2cccnc12	1	i
CC(C)n1c(SCC(=O)N2CCN(C)CC2)nc2c1c(=O)n(C)c(=O)n2C	0.76	i
Cc1cc(C)n(CCOC(=O)c2sc3ccccc3c2Cl)n1	-10	-10*
COc1ccc(N2CCN(C(=O)CCc3nnc4ccc(N5CCCC5)nn34)CC2)cc1	.	i
CCCNC(=O)Cc1ccsc1	-7.8	-7.8*
COCCNC(=O)C(c1ccncc1)N(Cc1ccccc1)C(=O)Cn1nnc2ccccc21 (stereo not drawn)	.	i
CCN(CC)S(=O)(=O)c1cc(NC(=O)c2cc([N+](=O)[O-])ccc2N2CCOCC2)ccc1C	.	i
CCOC(=O)Cc1csc(NC(=S)NC(=O)c2ccccc2Br)n1	9.6*	i
O=C(O)c1cc(-c2ccc3c(c2)OCO3)nc2ccccc12	0.1	i
N=c1n(Cc2ccccc2)c2ccccc2n1Cc1ccccc1	0.8	i
CSc1nc(-c2cccs2)c(C#N)c(=O)[nH]1	0.13	i
Cc1ccc(S(=O)(=O)N(C)C)cc1NC(=O)CCNC(=O)c1ccco1	.	i
COc1ccc(C2CC(c3ccccc3)n3nc(NC(=O)c4cccs4)nc3N2)cc1 (stereo not drawn)	-5.6	-5.6*
O=c1c2ccccc2nc(SCc2cc(F)cc3c2OCOC3)n1Cc1ccco1	-8	-8*
Brc1ccc(CSc2nccn2-c2ccccc2)cc1	.	i
CCn1c(NCc2cc(Cl)ccc2O)nc2ccccc21	-5.6	-5.6*
O=C(CSc1nc2ccccc2o1)Nc1ccc(N2CCOCC2)cc1	.	i
COc1ccc(CCNC(=O)c2nn(C)c3c2CS(=O)(=O)c2ccccc2-3)c(OC)c1	.	i
CCN(CC)c1ccc(NC(=O)c2ccco2)cc1	2.4	i
CC(=O)N1CCOc2ccc(S(=O)(=O)N3CCC(C)CC3)cc21	.	i
Oc1ccc(NCc2cccc(OCc3ccccc3)c2)cc1	.	i
NC(=O)CSc1nc2c(c(=O)n1-c1ccccc1)C1(CCCCC1)Cc1ccccc1-2	0.74	i
C=CCn1c(C)cc(C(=O)COC(=O)[C@@H](NC(=O)c2ccccc2Cl)C(C)C)c1C	-7.5	-7.5*
SMILES	KCNQ2 pot	KCNQ2 inh
COc1ccc(C(CCN2CCCC(C)C2)c2c(OC)cc(OC)c3c(-c4ccccc4)cc(=O)oc23)cc1 (stereo not drawn)	-6	-6*
O=C(O)C(Cc1c[nH]c2ccccc12)NS(=O)(=O)c1ccc(Br)cc1 (stereo not drawn)	1.2	i
O=C(CN1CCCC1)Nc1cccc(Cl)c1Cl	0.86	i
Cc1ccccc1NC1=NC(=S)N(c2ccccc2)C12CCOC(C)(C)C2 (stereo not drawn)	0.22	i
CCO/C(C)=N/n1c2nc3ccccc3nc2c2c(=O)n(CC(C)C)c(C)nc21	-5.6	-5.6*
CCN(Cc1ccccc1)C(=O)c1cc(-c2ccc(OC)c(OC)c2)nc2ccccc12	-6.4	-6.4*
CC(C)C[C@H](NC(=O)NC1CCCc2ccccc21)C(=O)O (stereo partly drawn)	.	i
O=[N+]([O-])c1cccc(S(=O)(=O)NCCCn2ccnc2)c1	0.03	i
CCCC(NC(=O)CCc1c(C)c2cc3c(-c4ccccc4)coc3cc2oc1=O)C(=O)O (stereo not drawn)	3	i
COc1ccc(-c2n(Cc3ccccc3)c3ccccc3[n+]2Cc2ccccc2)cc1	-6	-6*
NC[C@@H]1O[C@H](C23CC4CC(CC(C4)C2)C3)Cc2c1ccc(O)c2O	-5.8	-5.8*
Cc1ccc(-n2cc(CNCCc3cscn3)c(-c3ccc(F)cc3)n2)cc1	-6.8	-6.8*
N#CCCN/N=C(/Cc1nc2ccccc2[nH]1)c1cccc(Cl)c1	-6	-6*
N#Cc1ccc(C2=NC(C(F)(F)F)(C(F)(F)F)c3c(n(Cc4ccco4)c(=O)[nH]c3=O)N2)cc1	0.74	i
CN1CCN(C2Cc3cc(Cl)ccc3Sc3cc(F)ccc32)CC1 (stereo not drawn)	-6.9	-6.9*
C#CC1CCCCC1NC(=O)Nc1cnccc1C(F)(F)F (stereo not drawn)	2.4	i
Cc1nc2cc(NCc3nc4ccccc4n3Cc3ccccc3)ccc2n1C	.	i
Cc1ccc(Nc2nc(CSc3nnnn3-c3ccccc3)cs2)cc1	.	i
COc1ccc(C2CC(=O)c3cnc(Nc4cc(C)cc(C)c4)nc3C2)cc1 (stereo not drawn)	-5.9	-5.9*
Cc1ccc(C)c(NC(=O)CN(C)C(=O)c2cc([N+](=O)[O-])ccc2N2CCOCC2)c1	0.91	i
CC1(C)CC(=O)C(C(c2ccc(F)cc2)C2C(=O)CC(C)(C)CC2=O)C(=O)C1	.	i
Cc1cc(Cl)ccc1OCC(=O)NCCCCc1ccccc1	-6.3	-6.3*
